Experimental data from PubChem BioAssay (Tox21).
Values joined by “and” are separate entries in the source; they are usually repeats but may differ in a detail not shown here. Identical values can stand only once. Inconclusive results are not listed. Active and inactive are the calls of the source. Unless noted, the call rests on the fitted dose curve; in most records, active means well fitted curve in the direction sought with a large enough effect in the repeat runs; inconclusive means weak or mixed curves; inactive means no such curve, though single readings can be large; an effect the other way counts as inactive or inconclusive.

Assays:
[1] = Human pregnane X receptor (PXR) small molecule agonists, qHTS cell viability counter screen (AID 1346977); further: nearly all actives have a fitted effect of over 50% in size
In short: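 PXR-Luc HepG2 cells (2,000/well, 5% charcoal-stripped FBS) preincubated 5 hr, then exposed to compounds 24 hr at 37 C. Viability read in the same wells by CellTiter-Fluor fluorescence, reagent added at 23 hr, 1 hr incubation.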

[2] = Caspase-3/7 induction in CHO-K1 cells by small molecules, qHTS assay (AID 1346980); further: nearly all actives have a fitted effect of over 15% in size
In short: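 Wild-type cells were seeded at 1,500 per well and settled 5 hr at 37 C, 5% CO2, then exposed to DMSO-dissolved compounds for 17 hr. Caspase-Glo 3/7 reagent was added, and luminescence was read after 30min at room temperature.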

[3] = Caspase-3/7 induction in HepG2 cells by small molecules, qHTS cell viability counter screen (AID 1346981); further: nearly all actives have a fitted effect of over 30% in size; further: potency means the concentration at half of the fitted maximal effect; on activity change, negative = cytotoxicity: series mostly up to about 92 µM
In short: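 Fluorescence read-out of live-cell protease activity (CellTiter-Fluor) after 1 hr with reagent. This was measured in the same wells as the caspase-3/7 luminescence, on HepG2 cells exposed to DMSO-dissolved compounds for 16 hr at 37 C.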

[4] = Caspase-3/7 induction in CHO-K1 cells by small molecules, qHTS cell viability counter screen (AID 1346979); further: nearly all actives have a fitted effect of over 35% in size; further: potency means the concentration at half of the fitted maximal effect
In short: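 Wild-type CHO-K1 cells (1,500/well) treated with compound after 5 h plating; after 16 h at 37C, viability read as CellTiter-Fluor fluorescence following 1 h reagent incubation, in the same wells as the caspase read.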

[5] = molecular target: Nuclear receptor subfamily 1 group I member 2 (Homo sapiens) (UniProt O75469); test: Human pregnane X receptor (PXR) small molecule agonists, qHTS assay (AID 1346982); further: nearly all actives have a fitted effect of over 35% in size; further: potency means the concentration at half of the fitted maximal effect
In short: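 HepG2 PXR-Luc reporter line, 5% charcoal-stripped FBS; 5 hr pre-incubation, compound (DMSO) 24 hr at 37 C/5% CO2; ONE-Glo 30 min RT; luminescence read-out.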

[6] = molecular target: Acetylcholinesterase (Homo sapiens) (UniProt P22303); test: Acetylcholinesterase (AChE) small molecule antagonists: colormetric cell-based qHTS assay (AID 1347395; calls by dose curve; further: nearly all actives have a fitted effect of over 30% in size; further: potency means the concentration at half of the fitted maximal effect)
In short: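 SH-SY5Y cells attached overnight, exposed to compound 30 min at 37 C, then given DTNB/acetylthiocholine; after 90 min at 37 C, colorimetric thiocholine read gives cellular AChE activity.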

[7] = Caspase-3/7 induction in HepG2 cells by small molecules, qHTS assay (AID 1346978); further: nearly all actives have a fitted effect of over 15% in size
In short: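 Wild-type HepG2 cells (2,000/well) were settled 5 h at 37 C, 5% CO2, then exposed to compounds in DMSO for 17 h. Caspase-3/7 activity was read by luminescence 30 min after adding Caspase-Glo 3/7 reagent at room temperature.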

[8] = molecular target: Nuclear receptor subfamily 1 group I member 2 (Rattus norvegicus) (UniProt Q9R1A7); test: Rat pregnane X receptor (rPXR) activation by small molecules, qHTS assay (AID 1346983); details: rPXR luciferase reporter cells, One-Glo luminescence, 24 h; stronger effect = higher value; further: nearly all actives have a fitted effect of over 20% in size
In short: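 Cell-based rPXR luciferase reporter assay, 2,000 cells per well, rested 5hr at 37 C before compound addition in DMSO, then 24 hr at 37 C. One-Glo reagent was added and luminescence read after 30 min at room temperature.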

[9] = molecular target: Nuclear receptor subfamily 1 group I member 2 (Homo sapiens) (UniProt O75469); test: CYP3A4 induction through human pregnane X receptor (PXR) by small molecules, qHTS assay (AID 1346984); further: nearly all actives have a fitted effect of over 40% in size
In short: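 HepG2-derived DPX-2 line carrying PXR plus a CYP3A4-promoter luciferase reporter; cells plated 5 hr, compound-exposed 24 hr at 37C. CYP3A4 activity probed with 3uM (final) Luciferin-IPA for 3hr, then luciferase read after One-Glo.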

[10] = molecular target: Nuclear receptor subfamily 1 group I member 2 (Homo sapiens) (UniProt O75469); test: Human pregnane X receptor (PXR) activation by small molecules, qHTS assay (AID 1346985); further: nearly all actives have a fitted effect of over 40% in size
In short: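 DPX-2 cells (HepG2 co-transfected with a PXR response element and a CYP3A4-promoter luciferase construct) were seeded at 2,000 per well, rested 5 hr at 37C, then exposed to DMSO-dissolved compounds for 24 hr. Activation was read as luciferase luminescence.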
On the % scale 0 is the no-effect control and ±100 the full control effect.

Sequence of Acetylcholinesterase (Homo sapiens) (P22303 whole entry, looked up): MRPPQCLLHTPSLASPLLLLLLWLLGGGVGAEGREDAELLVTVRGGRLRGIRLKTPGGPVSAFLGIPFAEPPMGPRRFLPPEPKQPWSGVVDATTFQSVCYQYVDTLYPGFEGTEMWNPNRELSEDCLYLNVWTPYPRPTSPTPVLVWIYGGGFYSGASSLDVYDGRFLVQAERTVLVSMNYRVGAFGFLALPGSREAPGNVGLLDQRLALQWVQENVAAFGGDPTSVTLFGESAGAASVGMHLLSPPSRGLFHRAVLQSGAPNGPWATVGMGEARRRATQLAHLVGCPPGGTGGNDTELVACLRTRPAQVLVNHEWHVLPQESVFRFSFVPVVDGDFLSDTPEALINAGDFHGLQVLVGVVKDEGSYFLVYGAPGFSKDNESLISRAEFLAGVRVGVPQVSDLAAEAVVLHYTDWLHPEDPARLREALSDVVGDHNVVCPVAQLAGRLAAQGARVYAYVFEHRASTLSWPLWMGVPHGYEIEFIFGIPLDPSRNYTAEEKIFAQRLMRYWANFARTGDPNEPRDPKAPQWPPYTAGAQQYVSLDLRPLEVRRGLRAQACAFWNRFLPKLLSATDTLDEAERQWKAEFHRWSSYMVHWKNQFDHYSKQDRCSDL
Sequence of Nuclear receptor subfamily 1 group I member 2 (Homo sapiens) (O75469 whole entry, looked up): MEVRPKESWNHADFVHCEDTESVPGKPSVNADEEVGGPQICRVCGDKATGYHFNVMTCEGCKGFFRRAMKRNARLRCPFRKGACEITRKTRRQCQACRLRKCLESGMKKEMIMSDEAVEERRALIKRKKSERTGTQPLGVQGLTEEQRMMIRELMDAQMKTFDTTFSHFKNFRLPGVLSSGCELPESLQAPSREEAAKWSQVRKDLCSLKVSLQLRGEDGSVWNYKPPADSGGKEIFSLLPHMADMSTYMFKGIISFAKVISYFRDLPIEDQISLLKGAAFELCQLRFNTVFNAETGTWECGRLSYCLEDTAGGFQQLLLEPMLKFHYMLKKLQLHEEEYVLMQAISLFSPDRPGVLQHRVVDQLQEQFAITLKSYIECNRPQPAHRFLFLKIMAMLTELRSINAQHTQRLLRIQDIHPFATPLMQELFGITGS
Sequence of Nuclear receptor subfamily 1 group I member 2 (Rattus norvegicus) (Q9R1A7 whole entry, looked up): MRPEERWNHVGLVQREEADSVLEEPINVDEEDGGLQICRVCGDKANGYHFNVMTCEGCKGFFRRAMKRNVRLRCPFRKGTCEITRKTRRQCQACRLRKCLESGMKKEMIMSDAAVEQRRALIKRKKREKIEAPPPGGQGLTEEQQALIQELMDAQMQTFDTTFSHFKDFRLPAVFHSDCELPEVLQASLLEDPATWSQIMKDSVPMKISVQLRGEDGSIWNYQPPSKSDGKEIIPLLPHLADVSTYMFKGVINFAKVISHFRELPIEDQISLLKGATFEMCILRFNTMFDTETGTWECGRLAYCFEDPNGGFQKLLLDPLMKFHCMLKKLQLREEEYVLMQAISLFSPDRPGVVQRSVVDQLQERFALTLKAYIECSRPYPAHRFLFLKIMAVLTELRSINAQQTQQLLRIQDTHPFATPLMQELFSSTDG

Clc1ccc(Cl)c(Cl)c1
inactive: Potency [1] | Potency [2] | Potency [3]

O=C(O)c1cc(Cl)ccc1Cl
inactive: Potency [4] | Potency [2] | Potency [3] | Potency [5] | Potency [6]

NCCc1cc(O)c(O)cc1O
inactive: Potency [7] | Potency [2] | Potency [3] | Potency [5] | max activation [8] -4.9% | outcome [9] | Potency [10] | Potency [6]

CC(Cc1ccccc1)NCc1ccccc1Cl (stereo not given)
inactive: Potency [4] | Potency [2] | Potency [3] | outcome [9] | Potency [10] | Potency [6]

O=C(O)C(F)(F)C(F)(F)C(F)(F)C(F)(F)C(F)(F)C(F)(F)C(F)(F)C(F)(F)F
active: Potency [5] 21.7 µM
inactive: Potency [4] | Potency [2] | Potency [3] | Potency [6]

Nc1c(Br)cc(Br)c2c1C(=O)c1ccccc1C2=O
active: Potency [4] 14.5 µM
inactive: caspase activation [7] 0.187% [at 19 µM] | caspase-3/7 activation [2] 3.36% [at 19 µM] | activity change, negative = cytotoxicity [3] -8.94% [at 19 µM] | activation [5] 3.29% [at 19 µM] | activity, negative = inhibition [6] 1.8% [at 23.6 µM]

CC(C)(C)NCC(O)c1cc(Cl)c(N)c(C(F)(F)F)c1 (stereo not given)
inactive: Potency [7] | Potency [2] | Potency [5] | max activation [8] 8.47% | outcome [9] | Potency [10] | Potency [6]

CC(C)[C@@H](C(=O)O[C@@H](C#N)c1cccc(Oc2ccccc2)c1)c1ccc(Cl)cc1
inactive: Potency [7] | Potency [2] | Potency [3] | Potency [6]
active: Potency [5] 5.53 µM and 9.69 µM

CC(C)(C)N(NC(=O)c1ccc(Cl)cc1)C(=O)c1ccccc1
active: Potency [4] 12.1 µM | Potency [3] 12.1 µM
inactive: Potency [7] | Potency [2] | Potency [6]

O=C(NCNC(=O)NC1C(=O)NC(=O)N1CO)NC1C(=O)NC(=O)N1CO (stereo not given)
inactive: Potency [4] | Potency [2] | Potency [3]

CCCN(CCC)C(=O)Cc1c(-c2ccc(Cl)cc2)nc2ccc(Cl)cn12
active: Potency [4] 33.5 µM
inactive: Potency [7] | Potency [2] | Potency [6]

CCCCCCCCCCCC[N+](C)(C)CCOc1ccccc1
active: Potency [4] 43.3 µM | Potency [3] 61.1 µM
inactive: Potency [2] | max activation [8] -6.32% | Potency [6]

CCCCCl
inactive: Potency [4] | Potency [2] | Potency [3] | Potency [5] | max activation [8] -0.159% | outcome [9] | Potency [10] | Potency [6]

Cc1nnc(-c2ccccc2)c(=O)n1N
inactive: Potency [4] | Potency [2] | Potency [3] | Potency [5] | Potency [6]

CC(C)(C#N)C(C)(C)C#N
inactive: Potency [7] | Potency [2] | Potency [3] | Potency [5] | Potency [6]

O=[N+]([O-])c1cc(Cl)c(Cl)cc1Cl
inactive: Potency [4] | Potency [2] | Potency [3] | Potency [5] | Potency [6]

CC(C)CCCCCCCOC(=O)c1ccccc1C(=O)OCCCCCCCC(C)C
inactive: Potency [4] | Potency [2] | Potency [3] | Potency [5] | Potency [6]

O=[N+]([O-])/C=C/c1ccccc1
active: Potency [4] 6.97 µM and 12.2 µM | Potency [3] 31.1 µM and 61.1 µM
inactive: Potency [2]

CCCN(CCC)c1c([N+](=O)[O-])cc(C(C)C)cc1[N+](=O)[O-]
inactive: Potency [7] | Potency [2] | Potency [3] | Potency [6]
active: Potency [5] 23.8 µM

Cc1ccc(N)c(C)c1
inactive: Potency [7] | Potency [2] | Potency [3] | Potency [5]

N#CC(C#N)=Cc1ccc(O)c(O)c1
inactive: Potency [7] | Potency [2] | Potency [3] | Potency [5] | Potency [6]

O=C(Cc1ccccc1)c1ccccc1
inactive: Potency [7] | Potency [4] | Potency [2] | Potency [3] | Potency [6]
active: Potency [5] 61.1 µM

CCOC(=O)NC(O)C(Cl)(Cl)Cl (stereo not given)
inactive: Potency [4] | Potency [2] | Potency [3] | Potency [5] | max activation [8] -1.22% | outcome [9] | Potency [10] | Potency [6]

COc1cc(CC(C)N)c(OC)cc1Br (stereo not given)
inactive: Potency [7] | Potency [4] | Potency [2] | Potency [3] | Potency [6]

OCCCl
inactive: Potency [7] | Potency [4] | Potency [2] | Potency [3] | Potency [5] | Potency [6]

O=C1CC[C@@]2(O)[C@H]3Cc4ccc(O)c5c4[C@@]2(CCN3CC2CC2)[C@H]1O5
inactive: Potency [7] | Potency [4] | Potency [2] | Potency [3] | max activation [8] -2.95% | Potency [6]

CCOC(C(=O)OCCN(C)C)(c1ccccc1)c1ccccc1
active: Potency [5] 13.3 µM
inactive: Potency [7] | Potency [4] | Potency [2] | Potency [3] | Potency [6]

COc1cc(C[C@@H](C)N)c(OC)cc1Br
inactive: Potency [2] | Potency [3] | Potency [5] | Potency [6]

CCOP(=S)(S)OCC
active: Potency [6] 16.7 µM
inactive: Potency [4] | Potency [2] | Potency [3]

CCOP(=S)(OCC)SCSc1cc(Cl)ccc1Cl
inactive: Potency [7] | Potency [4] | Potency [2] | Potency [3] | Potency [5] | Potency [6]

CCCCC(CC)CO[N+](=O)[O-] (stereo not given)
inactive: Potency [7] | Potency [4] | Potency [2] | Potency [3] | Potency [5] | Potency [6]

C[N+]1(CCC(C(N)=O)(c2ccccc2)c2ccccc2)CCCCC1
inactive: Potency [2] | Potency [3] | Potency [5] | max activation [8] -4.99% | outcome [9] | Potency [10] | Potency [6]

O=C(O)C(F)(F)C(F)(F)C(F)(F)C(F)(F)C(F)(F)F
inactive: Potency [7] | Potency [2] | Potency [3] | Potency [5]

c1ccc2sc(SNC3CCCCC3)nc2c1
active: Potency [5] 60.4 µM and 48.6 µM
inactive: Potency [4] | Potency [2] | Potency [3] | max activation [8] 11.8% | outcome [9] | Potency [10] | Potency [6]

CCCC[P+](CC)(CCCC)CCCC (tested in a mixture with another compound)
inactive: Potency [2] | Potency [3] | Potency [5]

Cc1nc2ccccc2c(=O)n1-c1ccccc1Cl
active: Potency [4] 26.7 µM | Potency [3] 26.7 µM | Potency [5] 21.2 µM
inactive: Potency [2] | Potency [6]

CN1CC[C@]23c4c5ccc(O)c4O[C@H]2[C@@H](O)CC[C@H]3[C@H]1C5
inactive: Potency [7] | Potency [4] | Potency [2] | Potency [3] | Potency [5] | Potency [6]

N#CC(C#N)=C(C#N)C#N
inactive: Potency [2] | Potency [5] | Potency [6]

C[Si](Cn1cncn1)(c1ccc(F)cc1)c1ccc(F)cc1
inactive: Potency [7] | Potency [2] | Potency [6]
active: Potency [5] 31.6 µM and 15.4 µM

O=P(OCC(Br)CBr)(OCC(Br)CBr)OCC(Br)CBr (stereo not given)
active: Potency [4] 69.5 µM | Potency [5] 55.2 µM and 51.7 µM
inactive: Potency [7] | Potency [2] | Potency [3] | Potency [6]
